# In the library only some 1.5% were active in any assay of this set; here they are far more common.
# CendR NRP1 mod – modulators of CendR peptide binding to human neuropilin-1; FAM-RPARPAR peptide binding to NRP-1, fluorescence polarization; O14786; AID 602438; 0.85% of 360,000 active; inhibition, % at 25 µM;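 active = inhibition or corrected inhibition above about 18%, plus a signal ratio from 0.5 to 1.5, limit read from the data, passing the limit was not always enough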
# RAD52 anneal inh – RAD52 (human) annealing inhibition; inhibition, % at 18.7 µM; 0.46% of 360,000 active; recombinant RAD52 DNA annealing, FRET fluorescence; P43351;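 active = every replicate showing at least 50% inhibition; inconclusive = mean inhibition at least 50% but not in every replicate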
# Target sequence (P43351 whole entry, looked up): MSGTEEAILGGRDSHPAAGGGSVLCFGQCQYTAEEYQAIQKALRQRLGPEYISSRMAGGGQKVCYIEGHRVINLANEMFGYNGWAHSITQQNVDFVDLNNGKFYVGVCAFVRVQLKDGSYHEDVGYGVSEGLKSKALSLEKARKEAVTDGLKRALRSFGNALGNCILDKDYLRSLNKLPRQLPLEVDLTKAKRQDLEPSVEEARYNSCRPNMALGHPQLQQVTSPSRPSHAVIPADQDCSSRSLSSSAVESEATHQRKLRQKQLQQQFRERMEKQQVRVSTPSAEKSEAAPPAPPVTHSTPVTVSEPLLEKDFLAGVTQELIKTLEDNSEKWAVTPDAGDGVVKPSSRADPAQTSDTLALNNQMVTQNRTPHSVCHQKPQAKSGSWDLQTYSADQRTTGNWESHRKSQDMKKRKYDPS
# miR122 inh – blocks miR-122 activity in Huh7 sensor cells; activation (reporter increase), % at 12.5 µM; Huh7 miR-122 Renilla luciferase sensor, 48 h; neutral wells = 0, positive control = 100; 0.3% of 340,000 active;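 active = mean replicate activation score at least 90 and every replicate individually at or above 90; inconclusive = only one of the two criteria met; inactive = neither criterion met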;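 also: higher luciferase means less miR-122 activity so hits act as miR-122 inhibitors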
# FID counter – counter-screen for HCV NS3 helicase inhibitors: DNA intercalator displacement | AID 1845 | DNA fluorescent intercalator displacement, fluorescence | inhibition, % at 7.9 µM | 0.17% of 290,000 active; in the data active = inhibition above about 37%;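 also: higher means more ethidium bromide displaced from hairpin DNA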
# RAD54 branch – inhibitors of human RAD54 branch migration; RAD54 Holliday junction branch migration, FAM/BHQ fluorescence; inhibition, % at 10.4 µM; 0.14% of 360,000 active; AID 602329;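 active = mean normalized replicate activity at least 40 and at least half of replicates scoring 40 or more; inconclusive = only one of the two criteria met; inactive = mean below 40 and under half of replicates reaching 40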;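 also: inhibitors cause a drop in the FAM fluorescence signal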
# N-glyco inh – N-linked glycosylation inhibition; reporter increase, % at 12.5 µM; D54 ERlucT glycosylation luciferase reporter, 24 h; percent of 100 nM tunicamycin response; 0.23% of 360,000 active;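 active = mean luciferase reporter signal, scaled so untreated is 0 and the glycosylation-blocking control 100, at or above a set limit in every replicate; inconclusive = mean reaches the limit but not every replicate does; inactive = mean below the limit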;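 also: luciferase carries N-glycosylation sites so blocking glycosylation raises the light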
# Rad54 DNA ctr – binds DNA, flagging false Rad54 inhibitor hits; shares compounds with RAD54 branch; Acridine orange-DNA displacement, fluorescence polarization, 20 min; AC50, µM (doses to about 35 µM); 8% of 460 active;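 active = signal drop giving an AC50 within twice the top valid tested concentration of each sample, actives reach about 35 µM in these data; inactive = activity opposite to expected, plus the rest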;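 also: polarization loss reports compound binding to salmon sperm DNA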
# RAD52 DNA ctr – binds DNA, flagging false RAD52 inhibitor hits. shares compounds with RAD52 anneal inh. Salmon sperm DNA/acridine orange FP displacement, DNA binding. AC50, µM. 8% of 1,000 active;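 active = fitted half-maximal concentration for signal loss at or below twice the highest dose tested, in every separate run, actives reach about 64 µM in these data; inconclusive = runs disagree, or flat partial signal loss, or poor fit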
# A number is an active result; - = inactive; ? = inconclusive; . = no result given.
SMILES,CendR NRP1 mod,RAD52 anneal inh,miR122 inh,FID counter,RAD54 branch,N-glyco inh,RAD52 DNA ctr,others
COc1cc2c3cc1Oc1cc(ccc1O)C[C@@H]1c4c(cc(OC)c(O)c4Oc4ccc(cc4)C[C@H]3N(C)CC2)CCN1C,-,51.8,-,-,-,-,-,
Fc1ccccc1CNC1CN2CCC1CC2 (stereo not given),-,-,.,-,.,-,.,
COc1ccc(OC)c(C(O)C(C)N)c1 (stereo not given),19.3,-,-,-,-,-,.,
CC=Cc1ccc2n(c1=O)C[C@@H]1[C@@H](CO)[C@H](C(=O)OC)[C@H]2N1CC1CCCC1 (mixture of isomers),.,-,.,.,.,.,.,
CCC1C2Cc3ccc(O)cc3C1(CC)CCN2C (stereo not given),32.0,-,.,.,.,-,.,
COc1ccc(C(O)c2cc(OC)ccc2OP(=O)(N(C)C)N(C)C)cc1 (stereo not given),-,.,.,-,.,-,.,
CC1(C(=O)O)CCCC2(C)c3cc(O)ccc3CCC12 (stereo not given),33.6,-,-,.,-,-,.,
Oc1ccc2c3c1OC1c4[nH]c5ccccc5c4C[C@@]4(O)C(C2)N(CC2CC2)CC[C@]314 (stereo not given in full),-,-,-,.,-,-,.,
CCCCCCCCCCCCCCCC[N+](C)(C)C,-,80.1,-,.,-,-,?,
ClCCN1CCN(c2ccnc3cc(Cl)ccc23)CC1,-,68.5,.,-,-,-,-,
CN1CCN(c2ccc(N)cc2)CC1,-,.,-,-,96.8,-,.,Rad54 DNA ctr=-
CC1(CCO)CC(C)(CCc2ccccc2)OO1 (stereo not given),.,-,.,.,-,.,.,
CC(C)(C)n1nnnc1C(c1ccnc2ccccc12)N1CCC2(CC1)C(=O)NCN2c1ccccc1 (stereo not given),36.4,-,-,.,-,-,.,
CN1CCN(c2ccc(N)c(N3CCN(C)CC3)c2)CC1,-,.,-,-,.,-,.,
CN1CC[C@@]23CCCC[C@@H]2[C@@H]1Cc1ccc(O)cc13,-,-,-,-,-,-,.,
Cc1ccc(N=C(N(C)C)P(=O)(N(C)C)N(C)C)cc1,-,-,-,55.9,.,-,.,
C=C1[C@@H](OC(C)=O)[C@]23C[C@@H]1[C@@H](OC(C)=O)CC2[C@]12C4C[C@H]3[C@H]1N(CC)C[C@]4(C)CC[C@@H]2O (stereo not given in full),-,78.3,-,.,-,-,-,
CC(C)(C)n1cc(C(=O)c2ccccc2)cc1-c1ccccc1,20.8,-,.,-,-,-,.,
CCCNC(=O)[C@@H]1[C@@H](CO)[C@@H]2Cn3c(cccc3=O)[C@H]1N2CCC,.,-,-,.,-,.,.,
C[C@]1(O)CCC2C3CC[C@@H]4CC(=O)CC[C@]4(C)C3CC[C@@]21C (stereo not given in full),-,-,.,.,.,-,.,
O=C(Cc1ccccc1)N1CCCCN2[C@H](C1)[C@H](c1ccc(-c3ccccc3)cc1)[C@@H]2CO,.,-,-,.,-,.,.,
COc1cc2c3cc1Oc1cc(ccc1O)C[C@@H]1c4c(cc(OC)c(O)c4Oc4cccc(c4)C[C@@H]3N(C)CC2)CC[N+]1(C)C,-,69.5,-,.,-,-,-,
COc1cc2c3cc1Oc1c(OC)c(OC)cc4c1[C@H](Cc1ccc(cc1)Oc1cc(ccc1O)C[C@H]3N(C)CC2)N(C)CC4,-,58.5,-,.,-,-,-,
O=C1c2ccccc2-c2cc3ccccc3cc21,-,-,-,.,.,-,.,
CN1CN(c2ccccc2)C2(CCN(CCCSc3ccccc3NC(=O)/C=C/c3ccccc3)CC2)C1=O,-,-,.,.,.,30.4,.,
SMILES,CendR NRP1 mod,RAD52 anneal inh,miR122 inh,FID counter,RAD54 branch,N-glyco inh,RAD52 DNA ctr,others
CCN1CCN(c2ccc(N)cc2C)CC1,-,99.9,.,-,.,-,46.7µM,
COC(=O)[C@H]1[C@H](CO)[C@H]2Cn3c(ccc(C4=CCCC4)c3=O)[C@@H]1N2S(=O)(=O)c1cn(C)cn1,.,-,-,.,-,.,.,
CC(C)(C)n1nnnc1C(c1cccc2ccccc12)N1CCC2(CC1)C(=O)NCN2c1ccccc1 (stereo not given),-,-,-,.,-,-,.,
COc1ccc(C#Cc2ccc([C@@H]3[C@H](CO)N4CCCCN(C(=O)Cc5ccccc5)C[C@@H]34)cc2)cc1,.,-,-,.,-,.,.,
COc1ccc(C[C@@H]2c3cc(O)c(OC)cc3CCN2C)cc1O,-,-,-,-,-,-,.,
Cc1nccc2c1[nH]c1ccccc12,-,-,.,-,?,-,.,Rad54 DNA ctr=-
Oc1ccc2c3c1O[C@H]1c4[nH]c5c(c4CC4(O)C(C2)N(CC2CC2)CCC314)CC1(O)[C@H]2Cc3ccc(O)c4c3[C@@]1(CCN2CC1CC1)C5O4 (stereo not given in full),.,83.5,.,.,.,.,-,
O=C(Cc1cccnc1)N1CCCCN2[C@H](CO)[C@H](c3ccc(C#CC4(O)CCCC4)cc3)[C@H]2C1,.,-,-,.,-,.,.,
C[C@H]1CN([C@@H](C)CO)C(=O)CCCn2cc(nn2)CO[C@H]1CN(C)C(=O)Oc1ccc2ccccc2c1,.,-,-,.,-,.,.,
N#Cc1cccc(-c2ccc([C@H]3[C@@H](CO)N4CCCCN(C(=O)Cc5ccccc5)C[C@@H]34)cc2)c1,.,-,-,.,-,.,.,
O=C1C=C(N2CC2)c2ccccc2C1=O,24.7,-,-,.,-,-,.,
Oc1ccc(CCN2CCCCC2)cc1,-,-,-,.,-,-,.,
NCC(O)c1cc(O)c(O)cc1F (stereo not given),-,91.9,-,.,-,-,-,
CCN1CCN(c2ccc(N)cc2)CC1,-,89.8,-,-,.,-,53.2µM,
Nc1ccc(CCN2CCCC2)cc1,-,94.2,-,-,?,-,.,Rad54 DNA ctr=-
O=C(Cc1ccccn1)N1CCCCN2[C@@H](CO)[C@@H](c3ccc(-c4ccccc4F)cc3)[C@@H]2C1,.,-,-,.,-,.,.,
Cn1ncnc2c(=O)n(C)c(=O)nc1-2,-,.,-,.,72.1,-,.,Rad54 DNA ctr=-
Ic1ccccc1CN[C@@H]1C2CCN(CC2)[C@@H]1C(c1ccccc1)c1ccccc1,-,62.2,-,.,-,-,-,
C=C(C)[C@@]12OC3(c4ccccc4)O[C@@H]1C1[C@@H]4O[C@]4(CO)[C@@H](O)[C@]4(O)C(=O)C(C)=C[C@H]4[C@@]1(O3)[C@H](C)[C@H]2OC(=O)/C=C/C=C/c1ccccc1 (stereo not given in full),-,.,-,.,-,52.8,.,
C[C@]1(O)CCC2C3CC[C@H]4C[C@@H](OC(=O)[C@@H](N)CCCCN)CC[C@]4(C)C3CC[C@@]21C (stereo not given in full),-,87.8,-,.,60.0,-,-,
COc1cc2c3c(c1OC)Oc1ccc(cc1)C[C@H]1c4c(cc(OC)c(OC)c4Oc4ccc(cc4)C[C@@H]3N(C)CC2)CCN1C,-,-,-,.,-,-,.,
